Reference: PubChem BioAssay (NCATS)
“And” between values parts separate entries of the source, which are not always exact repeats. Equal entries are not always repeated. Results filed as inconclusive are left out. The source made the active and inactive calls. Calls come from the whole dose curve; as a rule, active = well fitted curve in the direction sought with a large enough effect; inconclusive = small, poorly fitted or top-dose-only effect, or another doubt; inactive = no such curve, though single readings can be large; an effect the other way counts as inactive or inconclusive.

What was measured:
[1] = target: Cellular tumor antigen p53 (Homo sapiens) (UniProt P04637); experiment: Primary qHTS for small molecule compounds that upregulate eGFP-tagged delta133p53alpha (in N-terminal) cells. (AID 2060322); details: NCI-H358 eGFP-delta133p53alpha fluorescence, 24 h; activation: active compounds read high;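 note: cells pre-induced with doxycycline then dosed without doxycycline; series mostly up to about 56 µM; 0% = DMSO vehicle and 100% = reference activator; nearly all actives have a fitted effect of over 75% in size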
Sequence of Cellular tumor antigen p53 (Homo sapiens) (P04637 whole entry, looked up): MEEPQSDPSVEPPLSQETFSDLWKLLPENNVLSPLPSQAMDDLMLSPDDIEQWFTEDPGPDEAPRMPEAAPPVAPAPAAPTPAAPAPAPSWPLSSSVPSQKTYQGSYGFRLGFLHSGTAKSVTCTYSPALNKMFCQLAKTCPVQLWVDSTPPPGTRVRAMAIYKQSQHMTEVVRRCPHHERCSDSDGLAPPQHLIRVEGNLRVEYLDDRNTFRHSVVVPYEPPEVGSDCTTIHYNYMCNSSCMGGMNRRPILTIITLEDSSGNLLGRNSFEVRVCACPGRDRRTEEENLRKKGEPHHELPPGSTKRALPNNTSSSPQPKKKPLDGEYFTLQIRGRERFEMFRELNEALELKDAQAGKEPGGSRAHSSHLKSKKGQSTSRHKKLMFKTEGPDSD
Procedure, shortened: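 NCI-H358 cells pre-induced 24 h with 10 ng/ml doxycycline for eGFP-delta133p53alpha, plated dox-free and exposed 24 h at 37C to titrated compounds. Fixed, Hoechst-stained; gated GFP peak intensity by laser scanning cytometry, normalized to DMSO (0%) and 57.5 uM 5-azacytidine (100%).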

[2] = BET inhibitor-based combinations targeting novel dependencies in MECOM-rearranged (r) AML: SET-2 cell line (AID 2202231); details: SET-2 AML cells viability, CellTiter-Glo luminescence, 48 h; viability: active compounds read low, concentration not given here; note: nearly all actives have a fitted effect of over 35% in size; note: potency is the fitted concentration of half-maximal effect;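 for viability: plate controls were DMSO treated cells for no effect and wells without cells for full effect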
Procedure, shortened: (§1)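 Luminescent ATP readout (CellTiter-Glo) after 48 hr drug exposure gives viability. Curves span 11 concentrations and are normalized to DMSO and empty wells. Activity is reported as area under the curve and its Z-transform within each cell line.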

[3] = BET inhibitor-based combinations targeting novel dependencies in MECOM-rearranged (r) AML: OCI-AML3 cell line (AID 2202232); details: Potency: OCI-AML3 viability; note: nearly all actives have a fitted effect of over 35% in size; note: potency is the fitted concentration of half-maximal effect
Procedure, shortened: as §1

[4] = BET inhibitor-based combinations targeting novel dependencies in MECOM-rearranged (r) AML: MV-4-11 cell line (AID 2202233); note: nearly all actives have a fitted effect of over 45% in size; note: potency is the fitted concentration of half-maximal effect
Procedure, shortened: (§2)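 Luminescent ATP readout (CellTiter-Glo, 15 min at room temperature) after 48 hr drug exposure gave viability. Dose-response curves, normalized to DMSO and empty-well controls, were summarized as area under the curve and its mean-centred Z-score.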

[5] = BET inhibitor-based combinations targeting novel dependencies in MECOM-rearranged (r) AML: UCSD-AML1 cell line (AID 2202235); note: nearly all actives have a fitted effect of over 40% in size; note: potency is the fitted concentration of half-maximal effect
Procedure, shortened: as §2

[6] = BET inhibitor-based combinations targeting novel dependencies in MECOM-rearranged (r) AML: AML-191 cell line (AID 2202236; note: nearly all actives have a fitted effect of over 35% in size; note: potency is the fitted concentration of half-maximal effect)
Procedure, shortened: as §1

[7] = BET inhibitor-based combinations targeting novel dependencies in MECOM-rearranged (r) AML: AML-194 cell line (AID 2202237; note: nearly all actives have a fitted effect of over 40% in size; note: potency is the fitted concentration of half-maximal effect)
Procedure, shortened: as §1

[8] = BET inhibitor-based combinations targeting novel dependencies in MECOM-rearranged (r) AML: HNT-34 cell line (AID 2202234); note: nearly all actives have a fitted effect of over 35% in size; note: potency is the fitted concentration of half-maximal effect
Procedure, shortened: as §2

O=c1oc2c(O)c(O)cc3c(=O)oc4c(O)c(O)cc1c4c23
inactive: activation [1] -6.69% and -19.7% | viability [2] 113% | Potency [3] | Potency [4] | Potency [5] | Potency [6] | Potency [7]

CCNC(=O)c1cc2c(-c3cc(OCCN4CCCC4)c(Cl)cc3Cl)nc(N)nc2s1
active: Potency [2] 2.88 µM | Potency [3] 2.04 µM | Potency [4] 0.363 µM | Potency [5] 1.29 µM | Potency [6] 1.82 µM
inactive: activation [1] -12.6%

COc1cc2c(cc1OC)[C@@H]1C(=O)c3ccc4c(c3O[C@@H]1CO2)C=CC(C)(C)O4
inactive: activation [1] -3.86%
active: Potency [2] 13.2 µM | Potency [3] 0.525 µM | Potency [4] 6.61 µM | Potency [8] 23.5 µM | Potency [6] 9.34 µM | Potency [7] 20.9 µM

COc1cc([C@@H]2c3cc4c(cc3[C@H](O)[C@H]3COC(=O)[C@H]23)OCO4)cc(OC)c1OC
inactive: activation [1] 24.1%
active: Potency [2] 0.0372 µM | Potency [3] 0.0372 µM | Potency [4] 0.0417 µM | Potency [5] 0.0417 µM | Potency [6] 0.0372 µM

C#C[C@]1(O)CC[C@H]2[C@@H]3CCC4=CC(=O)CC[C@@H]4[C@H]3CC[C@@]21CC
inactive: activation [1] -5.86% | viability [2] 103% | Potency [3] | Potency [8] | Potency [7]
active: Potency [4] 13.2 µM

OC[C@H]1O[C@@H](O[C@@H]2[C@@H](CO)O[C@](O)(CO)[C@H]2O)[C@H](O)[C@@H](O)[C@H]1O
inactive: activation [1] 10% | viability [2] 108% | Potency [3] | Potency [4] | Potency [5] | Potency [6] | Potency [7]

OC[C@@H](O)[C@@H](O)[C@H](O)[C@@H](O)CO
inactive: activation [1] 6.34% | viability [2] 117% | Potency [3] | Potency [4] | Potency [8] | Potency [6] | Potency [7]

C[N+]1(C)[C@@H]2CC(OC(=O)[C@H](CO)c3ccccc3)C[C@H]1[C@@H]1O[C@@H]12 (some centres undefined)
inactive: activation [1] -7.53% | viability [2] 116% | Potency [3] | Potency [4] | Potency [5] | Potency [6] | Potency [7]

COc1ccc(-c2cc(=O)c3c(O)cc(O[C@@H]4O[C@H](CO[C@@H]5O[C@@H](C)[C@H](O)[C@@H](O)[C@H]5O)[C@@H](O)[C@H](O)[C@H]4O)cc3o2)cc1O
inactive: activation [1] 25.9% | viability [2] 112% | Potency [3] | Potency [4] | Potency [5] | Potency [6] | Potency [7]

Cc1cc(OCCCS(C)(=O)=O)cc(C)c1-c1cccc(COc2ccc3c(c2)OC[C@H]3CC(=O)O)c1
inactive: activation [1] 5.3% | viability [2] 98.7% | Potency [3] | Potency [4] | Potency [8] | Potency [6] | Potency [7]

COc1ccc2nc3cc(Cl)ccc3c(Nc3cc(CN4CCCC4)c(O)c(CN4CCCC4)c3)c2n1
active: Potency [2] 7.42 µM | Potency [3] 7.42 µM | Potency [4] 4.68 µM | Potency [8] 11.8 µM | Potency [6] 10.5 µM | Potency [7] 10.5 µM
inactive: activation [1] 55.3%

CC(C)(F)C[C@H](N[C@@H](c1ccc(-c2ccc(S(C)(=O)=O)cc2)cc1)C(F)(F)F)C(=O)NC1(C#N)CC1
inactive: activation [1] -2.96% | viability [2] 104% | Potency [3] | Potency [5] | Potency [6]
active: Potency [4] 4.68 µM

COc1cc(NC(=O)c2ccc(-c3ccc(Cl)cc3)o2)cc(OC)c1
inactive: activation [1] 1.2% | viability [2] 110% | Potency [3] | Potency [4] | Potency [8] | Potency [6] | Potency [7]

C[C@@H](NCc1cc2ccccc2[nH]1)c1cccc2ccccc12
active: Potency [2] 16.6 µM | Potency [3] 14.8 µM | Potency [4] 18.6 µM | Potency [8] 10.5 µM | Potency [6] 13.2 µM | Potency [7] 8.33 µM
inactive: activation [1] -11%

CCOC(=O)C=C[C@H](C[C@@H]1CCNC1=O)NC(=O)[C@@H](CC(=O)[C@@H](NC(=O)c1cc(C)on1)C(C)C)Cc1ccc(F)cc1
inactive: activation [1] 17.3% | viability [2] 120% | Potency [3] | Potency [4] | Potency [5] | Potency [6] | Potency [7]

O=C1NC(O)CCN1[C@@H]1O[C@H](CO)[C@H](O)[C@H]1O (some centres undefined)
inactive: activation [1] -10.6% | viability [2] 115% | Potency [3] | Potency [4] | Potency [8] | Potency [6] | Potency [7]

CN(C)CC/C=C1/c2ccccc2COc2ccc(CC(=O)O)cc21
inactive: activation [1] -13% | viability [2] 121% | Potency [3] | Potency [4] | Potency [8] | Potency [6] | Potency [7]

CC(C)(Cc1ccc2ccccc2c1)NC[C@@H](O)COc1cccc(Cl)c1C#N
active: Potency [2] 18.6 µM | Potency [3] 16.6 µM | Potency [4] 16.6 µM | Potency [8] 16.6 µM | Potency [6] 10.5 µM | Potency [7] 10.5 µM
inactive: activation [1] 19.8%

NCCCC(O)(P(=O)(O)O)P(=O)(O)O
inactive: activation [1] 36.7% and -7.88% | viability [2] 114% | Potency [3] | Potency [4] | Potency [8] | Potency [6] | Potency [7]
